Screens (PubChem BioAssay)
Hits are enriched below; roughly 1.2% of the tested compounds scored in any of these assays.
E coli Lon inh: inhibits E. coli Lon protease | P0A9M0 | purified E. coli Lon protease, fluorescence polarization | inhibition, % at 7.94 µM | 360,000 tested, 0.42% active; in the data active means inhibition above about 13%, passing the limit was not always enough
RTF Ca sens inh: cardiac RTF calcium desensitization | 340,000 tested, 0.12% active | P19429+P45379 | inhibition, % at 7.15 µM | IANBD-labeled cardiac RTF, Ca2+ fluorescence;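 active means inhibition above the mean inhibition of all tested compounds plus 3 SD, cut at about 17% in these data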;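 further: assay run at fixed EC70 calcium of 1.6 mM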
cardiac RTF act: increases calcium sensitivity of human cardiac regulated thin filaments | P19429+P45379 | IANBD-labeled TnC RTF fluorescence at EC20 calcium; 0% EC20 calcium, 100% full calcium | activation, % at 7.2 µM | 340,000 tested, 0.24% active;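 active means activation above the mean over all tested compounds plus 3 SD, cut at about 30% in these data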;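 further: rise in fluorescence read as greater calcium sensitivity of cardiac thin filaments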
BCLXL inh: inhibitors of human Bcl-xL. Q07817. GST-Bcl-xL / FITC-Bim BH3 peptide fluorescence polarization. inhibition, % at 10.9 µM. 320,000 tested, 0.7% active;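 active means inhibition above the mean of all tested compounds plus 3 SD, cutoff set per campaign, cut at about 30% in these data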;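 further: inhibitors lower millipolarization by displacing the labeled peptide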
GLD-1 TGE inh: GLD-1-TGE RNA interaction inhibition (C. elegans) | Q17339 | purified GLD-1 + fluorescein TGE RNA, fluorescence polarization | inhibition, % at 5.96 µM | 320,000 tested, 0.44% active | AID 2280;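 active means percent inhibition above a per-plate cutoff, the plate mean of test compounds plus 3 SD, cut at about 30% in these data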
Target sequence (Q17339 whole entry, looked up): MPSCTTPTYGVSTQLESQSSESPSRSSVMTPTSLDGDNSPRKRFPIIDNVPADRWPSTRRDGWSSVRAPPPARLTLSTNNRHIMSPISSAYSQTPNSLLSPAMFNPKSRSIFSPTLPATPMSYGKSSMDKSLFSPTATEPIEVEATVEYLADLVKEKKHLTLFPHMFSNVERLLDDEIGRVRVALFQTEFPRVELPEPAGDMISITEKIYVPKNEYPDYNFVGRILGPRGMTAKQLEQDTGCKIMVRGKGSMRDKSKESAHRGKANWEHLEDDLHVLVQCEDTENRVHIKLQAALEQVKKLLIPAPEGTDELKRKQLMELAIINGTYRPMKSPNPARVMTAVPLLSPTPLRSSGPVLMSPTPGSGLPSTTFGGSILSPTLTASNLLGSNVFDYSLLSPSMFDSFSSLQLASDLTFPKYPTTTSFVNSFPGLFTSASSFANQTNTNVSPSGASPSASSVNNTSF
GLD1 RNA confirm: confirmation of C. elegans GLD-1 TGE RNA binding inhibitors | shares compounds with GLD-1 TGE inh | GLD-1/FL-TGE RNA fluorescence polarization, biochemical | inhibition, % at 5.96 µM | 550 tested, 10% active;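 active means average inhibition across triplicates above the hit cutoff set in the primary screen, cut at about 32% in these data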
A number is an active result; . = inactive; / = no result shown.

SMILES | E coli Lon inh | RTF Ca sens inh | cardiac RTF act | BCLXL inh | GLD-1 TGE inh | GLD1 RNA confirm
O=c1oc2ccccc2cc1-c1nc2c(s1)CCc1ccccc1-2 | . | . | . | . | . | /
O=[N+]([O-])c1nn(-c2ccc3c(c2)OCCO3)n(O)c1=NCc1ccc(F)cc1Cl | . | . | . | 78.8 | 31.6 | .
O=C(COc1ccc([N+](=O)[O-])cc1)NNC(=O)Nc1ccc([N+](=O)[O-])cc1 | . | . | . | . | . | /
CCN(CC)C(=O)CSc1nnc2nnc3cc(C)ccc3n12 | . | . | . | . | 41.5 | .
CCOC(=O)Cn1c(C(F)(F)F)nc2nc(Cl)c(Cl)nc21 | . | . | . | / | / | /
Cc1cc(C)c(-c2cc(NC(=O)COC(=O)c3ccc(NC(=O)CC#N)cc3)n(-c3ccccc3)n2)cc1C | . | . | . | . | . | /
N#Cc1cccnc1Nc1ccc(Cl)cc1 | . | . | . | . | . | /
COc1ccc(Nc2ncc3c(n2)CC(c2ccc(OC)cc2)CC3=O)cc1 (stereo not given) | . | . | . | . | 45.0 | .
CSc1ccc(CN(C)CC(=O)NC(C)c2ccccc2)cc1 (stereo not given) | . | . | . | . | 53.5 | .
O=C(NNC(=S)NCc1ccccc1)c1ccc(Br)cc1 | . | . | . | . | . | /
CC(=O)C1=C(C)OC(N)=C(C#N)C1c1ccco1 (stereo not given) | . | . | . | 59.5 | 39.4 | .
COc1ccccc1Oc1c(C)oc2c(CN3CCN(CCO)CC3)c(O)ccc2c1=O | / | / | / | 95 | 61 | .
CC(C)(C)C(=O)/C=C(\N)c1ccccn1 | . | . | . | . | . | /
N#Cc1c(NCCCO)nc(NCc2ccccc2)c2c1CCN(Cc1ccccc1)C2 | . | . | . | 31.2 | 32.5 | .
Cc1ccnc(Nc2nc(-c3ccc(Cl)cc3)cs2)c1 | . | . | . | . | 31.8 | .
COc1ccc(-n2nc(C(=O)NCC(=O)NC3CCCC(C)C3C)c3ccccc3c2=O)cc1 (stereo not given) | . | . | . | . | 33.3 | .
Cc1cccc(Cn2c(Sc3nc(C)cs3)nc3c2c(=O)[nH]c(=O)n3C)c1 | . | . | . | . | . | /
COc1cc(/C=C(\C#N)c2nc3ccccc3[nH]2)cc(Br)c1OCc1ccc(F)cc1 | . | . | . | . | 97.3 | .
CCOC(=O)c1cc2c(ccn2C)n1CC(=O)N1CCN(c2cccc(C(F)(F)F)c2)CC1 | . | . | . | . | 39.9 | 46.7
COc1ccc(C(=O)NNC(=O)C2=NN(c3ccccc3)C(=O)CC2)cc1 | . | . | . | . | . | /
CCOC(=O)Cc1csc(/N=C/c2c(O)n(-c3ccc(C)cc3C)c(=O)c3ccccc23)n1 | . | . | . | . | 38 | .
CCn1c(SCC(=O)NCC2CCCO2)nc2c(c1=O)SCC2 (stereo not given) | . | . | . | . | . | /
CCCC(=O)C1=C(O)C(C(=O)OC)C(C)(C)CC1=Nc1ccc(N)cc1 (stereo not given) | . | . | . | . | . | /
Cc1[nH]cnc1CN1CCc2c(c3ccccc3n2C)C1=O | . | . | . | . | . | /
c1ccc(C2Nc3cccc4cccc(c34)N2)cc1 | . | . | . | 38.6 | . | /
SMILES | E coli Lon inh | RTF Ca sens inh | cardiac RTF act | BCLXL inh | GLD-1 TGE inh | GLD1 RNA confirm
Cc1ccc(S(=O)(=O)c2cc3ccc(O)cc3oc2=O)cc1C | . | . | . | . | 32.1 | .
COc1cc(/C=C2/C(C)=C(C#N)c3nc(N)c(C#N)c(C)c32)ccc1OCC(=O)O | / | / | / | 31.3 | . | /
CCN(CC1COc2ccccc2O1)C(=S)NC1CC2CCC1C2 (stereo not given) | . | . | . | . | . | /
COc1ccc(CCNC(=O)C2CCCN(S(=O)(=O)c3ccc(F)cc3)C2)cc1 (stereo not given) | . | . | . | . | . | /
CCSC1(SCC)N=C(N)C2(C#N)C(c3ccccc3)NC3=C(CCC3)C12C#N (stereo not given) | . | . | . | . | 49.8 | .
CCC(C)Nc1nc(OC(C(F)(F)F)C(F)(F)F)nc(OC(C(F)(F)F)C(F)(F)F)n1 (stereo not given) | . | . | . | . | 35.5 | .
O=C(CSC1=Nc2ccccc2C2=NC(CC(=O)NC3CCCCC3)C(=O)N12)NCc1ccco1 (stereo not given) | . | . | . | 60.7 | 35.2 | .
O=C(O)c1ccc(CNC(=O)c2ccc(S(=O)(=O)N3CCCCC3)cc2)cc1 | . | . | . | . | . | /
Cc1ccc(NC(=O)CN2CCN(c3ccccn3)CC2)cc1S(=O)(=O)N(C)C | . | . | . | . | 54.0 | .
CCN1C(=O)N/C(=C/c2ccc(C)o2)C1=O | . | . | . | . | 43 | .
Cc1noc(C)c1S(=O)(=O)N(CC(=O)NCCc1ccccc1)c1ccc(C(C)C)cc1 | . | . | . | . | 48.0 | .
CC(=O)Nc1cccc(Oc2nc(-c3ccccn3)nc3ccccc23)c1 | . | / | / | . | 31.2 | .
